# From PubChem BioAssay (NCATS)
# Records with an inconclusive call do not appear. A number with no mark means an inactive call. Active and inactive are the calls of the source. Calls come from the whole dose curve; as a rule, active = well fitted inhibition curve with a large enough effect; inconclusive = small, poorly fitted or top-dose-only effect; inactive = no such curve, though single readings can be large or run the other way.
# Molecular target: Muscarinic acetylcholine receptor M1 (Rattus norvegicus) (UniProt P08482)
# Test: qHTS Assay for Antagonists of Acetylcholine Muscarinic M1 Receptor: Kinetic Measurement of Intracellular Calcium Response (AID 943)
# Details: M1-expressing cells, kinetic intracellular calcium fluorescence; series mostly up to 35.3 µM; activity change, negative = inhibition: at the top concentration
# Summary of the method: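 CHO cells expressing rat M1 receptor, Fluo-4 loaded, preincubated 10 min with compound, then stimulated with EC80 carbachol (100 nM final). Kinetic calcium fluorescence over 4 min; response taken as peak over basal signal.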
# Note: nearly all actives have a fitted effect of over 75% in size.
# Potency is the fitted concentration of half-maximal effect.
# Sequence of Muscarinic acetylcholine receptor M1 (Rattus norvegicus) (P08482 whole entry, looked up): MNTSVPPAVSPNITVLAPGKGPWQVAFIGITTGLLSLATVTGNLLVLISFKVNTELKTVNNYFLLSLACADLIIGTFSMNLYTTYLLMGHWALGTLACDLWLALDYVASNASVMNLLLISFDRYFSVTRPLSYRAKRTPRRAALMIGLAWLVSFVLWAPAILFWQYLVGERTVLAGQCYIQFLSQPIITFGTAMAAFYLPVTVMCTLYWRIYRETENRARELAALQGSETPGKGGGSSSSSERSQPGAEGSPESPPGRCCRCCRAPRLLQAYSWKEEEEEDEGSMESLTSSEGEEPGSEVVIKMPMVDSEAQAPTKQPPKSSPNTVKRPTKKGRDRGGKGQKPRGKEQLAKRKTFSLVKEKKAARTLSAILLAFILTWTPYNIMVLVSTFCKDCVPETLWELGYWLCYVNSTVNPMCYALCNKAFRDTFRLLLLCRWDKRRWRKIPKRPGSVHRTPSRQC
SMILES,"activity change, negative = inhibition",Potency
CCO/C([O-])=N/c1c[n+](N2CCOCC2)no1,-28.8%,
CCCC(C(=O)OCCN(CC)CC)(c1ccccc1)c1ccccc1,,447 nM (active)
CC(C)[N+](C)(CCOC(=O)C1c2ccccc2Oc2ccccc21)C(C)C,,11.2 nM (active)
CN(C)CCOC(=O)COc1ccc(Cl)cc1,-7.89%,
O=c1[nH]c(=O)n([C@H]2C[C@H](O)[C@@H](CO)O2)cc1Br,-13.8%,

# Molecular target: Muscarinic acetylcholine receptor M1 (Rattus norvegicus) (UniProt P08482)
# Test: qHTS Assay for Antagonists of Acetylcholine Muscarinic M1 Receptor: Measurement of IP-One Response (AID 944)
# Details: CHO-M1 cells, IP-One HTRF, antagonist mode; series mostly up to 46.1 µM; activity change, negative = inhibition: at the top concentration
# Summary of the method: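 CHO cells stably expressing rat M1, pretreated 10 min with compound, then stimulated 30 min with carbachol at EC80 (200 nM) in LiCl-containing buffer pH 7.4; IP1 accumulation read by HTRF competition (665/620 nm).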
SMILES,"activity change, negative = inhibition",Potency
CCn1cc(C(=O)O)c(=O)c2cc3c(cc21)OCO3,28.9%,
COc1cc(Cc2cnc(N)nc2N)cc(OC)c1OC,-36.9%,
CCCC(C(=O)OCCN(CC)CC)(c1ccccc1)c1ccccc1,,11200 nM (active)
CCCCNC(=O)NS(=O)(=O)c1ccc(C)cc1,-21.5%,
Cc1ccc(S(=O)(=O)NC(=O)NN2CCCCCC2)cc1,-17.1%,
CC(C)[N+](C)(CCOC(=O)C1c2ccccc2Oc2ccccc21)C(C)C,,1 nM (active)
CN/C(=C\[N+](=O)[O-])NCCSCc1ccc(CN(C)C)o1,-31.9%,
CN(C)CCOC(=O)COc1ccc(Cl)cc1,-48.5%,
Nc1nc(N)c2nc(-c3ccccc3)c(N)nc2n1,55%,
Cc1nc2ccccn2c(=O)c1CCN1CCC(C(=O)c2ccc(F)cc2)CC1,,8910 nM (active)
